Results as given in ChEMBL document CHEMBL1961873, “Compounds: GSK PKIS; Assays: Nanosyn kinase panel” (2012).

Assays:
[1] = target: Ribosomal protein S6 kinase alpha-6 (Homo sapiens) (UniProt Q9UK32); conditions: at 1 µM;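 also: each value is a mean inhibition of RSK4 from a GSK PKIS panel screen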
[2] = target: T1, Serine/threonine-protein kinase Sgk1 (Homo sapiens) (UniProt O00141); conditions: at 0.1 µM
T1 sequence (whole entry): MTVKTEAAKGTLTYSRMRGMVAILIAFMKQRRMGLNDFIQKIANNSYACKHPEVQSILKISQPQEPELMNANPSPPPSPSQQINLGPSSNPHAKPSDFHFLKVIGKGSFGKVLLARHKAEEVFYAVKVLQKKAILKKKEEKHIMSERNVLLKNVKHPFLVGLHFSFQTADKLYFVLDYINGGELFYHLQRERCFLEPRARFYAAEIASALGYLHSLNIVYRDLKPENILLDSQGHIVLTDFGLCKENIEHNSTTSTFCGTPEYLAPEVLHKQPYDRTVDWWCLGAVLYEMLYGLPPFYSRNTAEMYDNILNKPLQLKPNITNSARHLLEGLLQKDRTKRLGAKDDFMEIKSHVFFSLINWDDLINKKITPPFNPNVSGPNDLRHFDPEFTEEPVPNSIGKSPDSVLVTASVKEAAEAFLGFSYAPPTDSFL

[3] = target: T1, Serine/threonine-protein kinase Sgk1 (Homo sapiens); conditions: at 1 µM
[4] = target: T2, Serine/threonine-protein kinase Sgk2 (Homo sapiens) (UniProt Q9HBY8); conditions: at 0.1 µM
T2 sequence (whole entry): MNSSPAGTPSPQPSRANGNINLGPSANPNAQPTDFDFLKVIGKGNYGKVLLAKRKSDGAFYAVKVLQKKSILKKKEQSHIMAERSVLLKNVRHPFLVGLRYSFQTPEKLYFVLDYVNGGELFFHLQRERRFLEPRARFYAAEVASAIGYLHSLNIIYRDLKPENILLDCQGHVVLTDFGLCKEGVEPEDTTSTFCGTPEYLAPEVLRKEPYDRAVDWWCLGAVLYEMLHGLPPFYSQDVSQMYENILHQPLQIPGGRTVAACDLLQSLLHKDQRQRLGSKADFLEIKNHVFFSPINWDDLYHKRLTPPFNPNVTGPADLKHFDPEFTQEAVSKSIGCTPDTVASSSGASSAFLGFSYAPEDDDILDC

[5] = target: T2, Serine/threonine-protein kinase Sgk2 (Homo sapiens); conditions: at 1 µM
[6] = target: T3, Serine/threonine-protein kinase Sgk3 (Homo sapiens) (UniProt Q96BR1); conditions: at 0.1 µM
T3 sequence (whole entry): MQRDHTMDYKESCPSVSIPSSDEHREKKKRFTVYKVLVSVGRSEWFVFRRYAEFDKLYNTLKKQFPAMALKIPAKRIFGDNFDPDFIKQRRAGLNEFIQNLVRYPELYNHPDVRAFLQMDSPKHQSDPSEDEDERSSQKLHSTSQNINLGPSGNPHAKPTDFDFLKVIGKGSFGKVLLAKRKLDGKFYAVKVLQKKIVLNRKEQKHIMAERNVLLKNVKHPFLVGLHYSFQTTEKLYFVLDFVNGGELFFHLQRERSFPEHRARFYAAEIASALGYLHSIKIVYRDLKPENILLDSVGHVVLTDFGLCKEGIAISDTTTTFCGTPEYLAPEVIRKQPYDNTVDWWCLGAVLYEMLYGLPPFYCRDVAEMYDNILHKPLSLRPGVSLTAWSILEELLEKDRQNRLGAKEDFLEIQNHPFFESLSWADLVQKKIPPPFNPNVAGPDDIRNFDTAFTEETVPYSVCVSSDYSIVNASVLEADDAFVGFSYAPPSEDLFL

[7] = target: T3, Serine/threonine-protein kinase Sgk3 (Homo sapiens); conditions: at 1 µM
[8] = target: 5'-AMP-activated protein kinase catalytic subunit alpha-1 (Homo sapiens) (UniProt Q13131); conditions: at 0.1 µM
[9] = target: 5'-AMP-activated protein kinase catalytic subunit alpha-1 (Homo sapiens) (UniProt Q13131); conditions: at 1 µM
[10] = target: 5'-AMP-activated protein kinase catalytic subunit alpha-2 (Homo sapiens) (UniProt P54646); conditions: at 0.1 µM
[11] = target: 5'-AMP-activated protein kinase catalytic subunit alpha-2 (Homo sapiens) (UniProt P54646); conditions: at 1 µM
[12] = target: T4, NUAK family SNF1-like kinase 1 (Homo sapiens) (UniProt O60285); conditions: at 0.1 µM
T4 sequence (whole entry): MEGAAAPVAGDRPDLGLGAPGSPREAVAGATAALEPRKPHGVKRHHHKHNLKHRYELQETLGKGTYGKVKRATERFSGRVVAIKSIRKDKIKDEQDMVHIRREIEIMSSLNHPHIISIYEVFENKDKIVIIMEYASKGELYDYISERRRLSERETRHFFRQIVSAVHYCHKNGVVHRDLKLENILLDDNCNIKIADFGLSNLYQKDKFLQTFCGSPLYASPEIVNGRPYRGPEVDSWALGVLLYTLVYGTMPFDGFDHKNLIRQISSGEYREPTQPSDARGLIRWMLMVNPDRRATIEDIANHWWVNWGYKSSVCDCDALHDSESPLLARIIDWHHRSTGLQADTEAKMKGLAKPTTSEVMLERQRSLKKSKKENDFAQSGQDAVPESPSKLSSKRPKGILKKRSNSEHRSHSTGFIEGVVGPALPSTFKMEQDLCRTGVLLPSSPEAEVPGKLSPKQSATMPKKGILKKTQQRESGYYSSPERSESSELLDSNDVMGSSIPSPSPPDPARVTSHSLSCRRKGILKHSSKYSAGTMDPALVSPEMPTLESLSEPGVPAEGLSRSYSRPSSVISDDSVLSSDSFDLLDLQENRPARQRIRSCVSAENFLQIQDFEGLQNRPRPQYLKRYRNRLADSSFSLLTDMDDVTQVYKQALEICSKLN

[13] = target: T4, NUAK family SNF1-like kinase 1 (Homo sapiens); conditions: at 1 µM
[14] = target: T5, Serine/threonine-protein kinase BRSK1 (Homo sapiens) (UniProt Q8TDC3); conditions: at 0.1 µM
T5 sequence (whole entry): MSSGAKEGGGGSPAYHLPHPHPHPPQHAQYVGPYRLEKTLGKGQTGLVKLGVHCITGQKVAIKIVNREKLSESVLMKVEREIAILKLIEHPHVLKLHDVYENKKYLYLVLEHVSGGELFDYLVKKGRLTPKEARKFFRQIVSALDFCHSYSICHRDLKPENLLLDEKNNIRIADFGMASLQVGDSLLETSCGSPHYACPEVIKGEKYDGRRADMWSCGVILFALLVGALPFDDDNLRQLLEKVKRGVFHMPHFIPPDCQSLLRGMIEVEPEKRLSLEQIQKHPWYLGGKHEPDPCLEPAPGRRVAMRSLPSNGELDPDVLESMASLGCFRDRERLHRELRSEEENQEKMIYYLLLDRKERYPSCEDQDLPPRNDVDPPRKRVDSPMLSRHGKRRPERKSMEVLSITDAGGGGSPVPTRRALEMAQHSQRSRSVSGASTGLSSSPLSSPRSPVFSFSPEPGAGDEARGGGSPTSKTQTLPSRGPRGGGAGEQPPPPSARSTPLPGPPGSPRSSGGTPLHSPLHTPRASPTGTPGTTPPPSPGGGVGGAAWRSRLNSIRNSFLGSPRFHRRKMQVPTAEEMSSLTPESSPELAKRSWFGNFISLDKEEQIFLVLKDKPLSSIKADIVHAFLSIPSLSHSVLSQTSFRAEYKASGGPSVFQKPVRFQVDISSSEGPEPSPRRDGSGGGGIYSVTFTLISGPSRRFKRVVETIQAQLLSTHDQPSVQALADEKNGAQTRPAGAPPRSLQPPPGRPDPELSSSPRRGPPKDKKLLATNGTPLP

[15] = target: T5, Serine/threonine-protein kinase BRSK1 (Homo sapiens); conditions: at 1 µM
[16] = target: T6, Serine/threonine-protein kinase BRSK2 (Homo sapiens) (UniProt Q8IWQ3); conditions: at 0.1 µM
T6 sequence (whole entry): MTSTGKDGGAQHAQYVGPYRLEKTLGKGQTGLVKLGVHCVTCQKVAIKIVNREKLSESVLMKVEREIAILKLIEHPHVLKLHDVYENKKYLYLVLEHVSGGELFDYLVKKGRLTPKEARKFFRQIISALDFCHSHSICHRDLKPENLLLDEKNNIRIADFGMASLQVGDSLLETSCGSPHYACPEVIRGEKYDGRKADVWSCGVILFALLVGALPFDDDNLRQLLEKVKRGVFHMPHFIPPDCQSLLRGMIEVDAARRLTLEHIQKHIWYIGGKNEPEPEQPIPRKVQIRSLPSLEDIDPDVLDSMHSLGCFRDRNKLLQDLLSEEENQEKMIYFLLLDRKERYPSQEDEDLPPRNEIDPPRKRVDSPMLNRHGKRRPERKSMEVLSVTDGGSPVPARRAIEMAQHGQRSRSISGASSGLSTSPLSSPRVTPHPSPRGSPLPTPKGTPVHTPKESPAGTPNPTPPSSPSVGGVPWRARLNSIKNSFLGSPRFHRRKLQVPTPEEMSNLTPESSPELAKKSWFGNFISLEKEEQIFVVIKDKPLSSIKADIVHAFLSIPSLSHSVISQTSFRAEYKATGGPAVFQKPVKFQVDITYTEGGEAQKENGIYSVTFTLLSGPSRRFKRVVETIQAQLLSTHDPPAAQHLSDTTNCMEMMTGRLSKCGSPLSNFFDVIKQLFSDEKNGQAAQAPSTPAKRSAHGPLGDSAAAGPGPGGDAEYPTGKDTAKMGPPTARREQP

[17] = target: T6, Serine/threonine-protein kinase BRSK2 (Homo sapiens); conditions: at 1 µM
[18] = target: Calcium/calmodulin-dependent protein kinase type 1D (Homo sapiens) (UniProt Q8IU85); conditions: at 0.1 µM
[19] = target: Calcium/calmodulin-dependent protein kinase type 1D (Homo sapiens) (UniProt Q8IU85); conditions: at 1 µM
[20] = target: Calcium/calmodulin-dependent protein kinase type II subunit alpha (Homo sapiens) (UniProt Q9UQM7); conditions: at 0.1 µM;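 also: reported values are averages (mean inhibition of CAMK2A)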
Chain of Calcium/calmodulin-dependent protein kinase type II subunit alpha (Homo sapiens) (Q9UQM7 whole entry): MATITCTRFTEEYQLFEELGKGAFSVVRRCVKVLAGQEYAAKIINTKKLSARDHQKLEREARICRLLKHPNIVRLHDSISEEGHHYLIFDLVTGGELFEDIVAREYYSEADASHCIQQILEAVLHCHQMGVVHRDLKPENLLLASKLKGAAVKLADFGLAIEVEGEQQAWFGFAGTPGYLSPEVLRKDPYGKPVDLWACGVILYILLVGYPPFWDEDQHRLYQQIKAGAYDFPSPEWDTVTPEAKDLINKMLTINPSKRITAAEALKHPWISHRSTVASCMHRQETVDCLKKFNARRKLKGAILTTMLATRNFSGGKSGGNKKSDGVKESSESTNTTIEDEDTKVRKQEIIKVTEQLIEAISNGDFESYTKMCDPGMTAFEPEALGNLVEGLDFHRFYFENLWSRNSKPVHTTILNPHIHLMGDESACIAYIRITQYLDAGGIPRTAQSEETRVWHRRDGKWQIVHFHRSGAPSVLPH

Chain of 5'-AMP-activated protein kinase catalytic subunit alpha-1 (Homo sapiens) (Q13131 whole entry, looked up): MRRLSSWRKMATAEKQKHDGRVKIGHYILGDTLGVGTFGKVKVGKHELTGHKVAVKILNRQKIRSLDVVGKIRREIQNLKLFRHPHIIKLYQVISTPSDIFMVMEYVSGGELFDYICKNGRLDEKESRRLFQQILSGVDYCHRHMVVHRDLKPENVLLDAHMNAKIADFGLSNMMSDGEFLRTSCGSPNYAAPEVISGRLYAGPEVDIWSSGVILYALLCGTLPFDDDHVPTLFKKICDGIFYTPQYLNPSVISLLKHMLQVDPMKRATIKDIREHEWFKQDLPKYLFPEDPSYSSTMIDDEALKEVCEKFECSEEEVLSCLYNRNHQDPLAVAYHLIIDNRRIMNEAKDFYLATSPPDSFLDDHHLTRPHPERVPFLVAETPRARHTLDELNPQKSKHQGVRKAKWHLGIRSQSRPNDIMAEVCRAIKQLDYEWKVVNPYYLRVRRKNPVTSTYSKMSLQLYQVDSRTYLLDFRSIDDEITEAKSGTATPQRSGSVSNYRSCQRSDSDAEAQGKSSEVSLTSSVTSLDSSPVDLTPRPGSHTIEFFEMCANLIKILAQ
Chain of Calcium/calmodulin-dependent protein kinase type 1D (Homo sapiens) (Q8IU85 whole entry, looked up): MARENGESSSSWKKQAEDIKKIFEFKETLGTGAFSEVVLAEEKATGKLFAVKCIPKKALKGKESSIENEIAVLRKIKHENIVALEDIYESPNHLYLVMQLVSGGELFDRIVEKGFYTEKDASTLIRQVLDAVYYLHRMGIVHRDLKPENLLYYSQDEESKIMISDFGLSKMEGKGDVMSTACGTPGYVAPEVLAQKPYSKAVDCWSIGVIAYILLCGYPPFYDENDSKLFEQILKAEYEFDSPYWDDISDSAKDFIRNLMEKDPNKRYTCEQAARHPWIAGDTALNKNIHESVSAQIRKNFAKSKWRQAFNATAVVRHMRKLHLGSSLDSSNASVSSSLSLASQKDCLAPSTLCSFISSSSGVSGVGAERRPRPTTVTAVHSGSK
Chain of Ribosomal protein S6 kinase alpha-6 (Homo sapiens) (Q9UK32 whole entry): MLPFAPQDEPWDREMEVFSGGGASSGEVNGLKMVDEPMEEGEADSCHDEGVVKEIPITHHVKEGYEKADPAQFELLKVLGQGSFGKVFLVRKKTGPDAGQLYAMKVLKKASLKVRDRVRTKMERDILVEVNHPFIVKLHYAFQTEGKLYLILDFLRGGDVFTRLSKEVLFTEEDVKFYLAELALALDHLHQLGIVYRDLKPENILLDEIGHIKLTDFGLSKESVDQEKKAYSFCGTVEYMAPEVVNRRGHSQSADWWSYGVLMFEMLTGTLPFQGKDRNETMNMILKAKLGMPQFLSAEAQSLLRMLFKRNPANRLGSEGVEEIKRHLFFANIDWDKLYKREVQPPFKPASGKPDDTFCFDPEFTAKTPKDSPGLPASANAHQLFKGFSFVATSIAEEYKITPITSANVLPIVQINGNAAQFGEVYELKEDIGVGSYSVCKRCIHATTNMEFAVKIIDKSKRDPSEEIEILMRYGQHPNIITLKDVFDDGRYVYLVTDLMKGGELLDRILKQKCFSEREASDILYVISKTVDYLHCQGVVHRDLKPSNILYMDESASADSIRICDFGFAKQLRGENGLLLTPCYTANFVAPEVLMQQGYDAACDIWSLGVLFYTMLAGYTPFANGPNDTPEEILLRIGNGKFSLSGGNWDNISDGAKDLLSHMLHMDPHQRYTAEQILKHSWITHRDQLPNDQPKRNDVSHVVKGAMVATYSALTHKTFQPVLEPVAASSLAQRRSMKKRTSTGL
Chain of 5'-AMP-activated protein kinase catalytic subunit alpha-2 (Homo sapiens) (P54646 whole entry, looked up): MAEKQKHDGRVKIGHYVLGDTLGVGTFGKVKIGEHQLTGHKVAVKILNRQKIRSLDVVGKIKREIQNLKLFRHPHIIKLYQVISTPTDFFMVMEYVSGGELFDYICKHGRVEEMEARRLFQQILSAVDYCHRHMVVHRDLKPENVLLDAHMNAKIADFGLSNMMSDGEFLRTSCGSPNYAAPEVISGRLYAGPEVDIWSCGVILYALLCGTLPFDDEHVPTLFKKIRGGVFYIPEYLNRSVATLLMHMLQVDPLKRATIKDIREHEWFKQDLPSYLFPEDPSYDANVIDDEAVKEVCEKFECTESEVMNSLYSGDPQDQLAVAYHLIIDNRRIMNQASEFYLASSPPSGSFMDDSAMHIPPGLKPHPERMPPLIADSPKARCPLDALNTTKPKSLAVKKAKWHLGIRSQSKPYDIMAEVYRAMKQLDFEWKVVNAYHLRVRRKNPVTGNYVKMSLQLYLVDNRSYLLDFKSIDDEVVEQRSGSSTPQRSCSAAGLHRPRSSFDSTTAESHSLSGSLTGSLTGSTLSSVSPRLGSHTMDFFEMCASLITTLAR

| Compound | inhibition [1] | inhibition [2] | inhibition [3] | inhibition [4] | inhibition [5] | inhibition [6] | inhibition [7] | inhibition [8] | inhibition [9] | inhibition [10] | inhibition [11] | inhibition [12] | inhibition [13] | inhibition [14] | inhibition [15] | inhibition [16] | inhibition [17] | inhibition [18] | inhibition [19] | inhibition [20] |
| --- | --- | --- | --- | --- | --- | --- | --- | --- | --- | --- | --- | --- | --- | --- | --- | --- | --- | --- | --- | --- |
| CCn1c(-c2nonc2N)nc2c(N3CCCC3)nccc21 | -0.13% | 0.28% | -1.03% | -2.98% | 2.83% | -0.79% | -0.02% | -0.36% | 0.11% | -8% | 0.77% | 4.51% | 0.95% | 1.14% | 1.31% | 1.48% | 3.56% | -0.31% | -0.81% | -1.53% |
| CS(=O)(=O)CCNCc1ccc(-c2ccc3ncnc(Nc4ccc(OCc5cccc(F)c5)c(C(F)(F)F)c4)c3c2)o1 | 0.81% | 3.21% | 3.35% | 1.66% | 2.48% | 3.28% | 4.67% | 2.01% | 3.32% | 3.2% | 3.63% | 2.03% | 0.5% | -0.9% | -1.79% | 1.37% | 3.52% | -0.13% | 0.72% | 3.67% |
| c1cnn2ncc(-c3ccnc(Nc4ccc5c(c4)OCCO5)n3)c2c1 | 9.17% | 2.25% | 7.34% | 6.82% | 1.72% | 2.27% | -0.29% | 4.61% | 11.6% | 1.53% | 12.6% | 52.8% | 83.2% | 0.46% | 6.78% | 2.51% | 9.28% | 1.5% | 5.85% | 5.45% |
